In PubChem BioAssay AID686979 (National Center for Advancing Translational Sciences (NCATS), 2013):
About 50,000 (12%) of roughly 420,000 compounds were called active. About 26% were inconclusive and are not listed. Shown is part of a subset that was picked to be rich in actives. A call without a number means that no potency is given here. Unmarked numbers belong to inactive results. Calls follow the shape of the dose curve; as a rule, active = well fitted inhibition curve with a large enough effect; inconclusive = small, poorly fitted or top-dose-only effect; inactive = flat fitted curve, though single readings scatter.
Potency is read from the fitted curve at half-maximal effect.

Assay: qHTS for Inhibitors of human tyrosyl-DNA phosphodiesterase 1 (TDP1): qHTS in cells in presence of CPT; also: nearly all actives have a fitted effect of over 55% in size
Conditions: chicken DT40 Tdp1-/-;hTDP1 cells + 20 nM CPT, ATP luminescence, 48 h; series mostly up to 46.2 µM
Outline: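 Chicken DT40 Tdp1-/- cells complemented with human TDP1, 400 cells/well, exposed to compounds plus 20 nM camptothecin for at least 48 h at 37 C; viability read as ATP content by CellTiter-Glo luminescence.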
With `COc1ccccc1OCc1ccc(C(=O)N2CCN(C)CC2)o1` the Potency was “inactive”. With `CN(C)c1ccc(/C=N\S(=O)(=O)c2ccccc2)cc1` the Potency was “inactive”. For `CCOC(=O)C1=C(O)CSC1=Nc1cccc(Cl)c1`, the Potency was “inactive”. For `COc1cccc(/C=C/C(=O)OCC(=O)N2CCCc3ccccc32)c1`, the Potency was “inactive”. In the case of `Cc1c(C(=O)NC(C)C2CC3CCC2C3)cccc1[N+](=O)[O-]` (stereo not drawn), the Potency is reported as “inactive”. With `CCOc1cccc(NC(=O)c2ccc(F)c(S(=O)(=O)N(CC)c3cccc(C)c3)c2)c1` the Potency was 18.4 µM (active). With `CN1CCN(c2ccc(NC(=O)c3ccccc3)cc2)CC1` the Potency was “inactive”. In the case of `Cc1ccc(C)c(Nc2nnc(-c3ccc(C)c(S(=O)(=O)N4CCCCC4)c3)c3ccccc23)c1`, the Potency is reported as 4.11 µM (active). For `Cc1noc2ncnc(NCc3ccccc3Cl)c12`, the Potency was 18.4 µM (active). For `Cc1cc(C(=O)N2CCN(c3ccccn3)CC2)c(C)o1`, the Potency was 17.8 µM (active). For `COc1ccc(S(=O)(=O)N2CCOC2CNC(=O)C(=O)NCc2ccncc2)cc1C` (stereo not drawn), the Potency was “inactive”. For `CC(C)CNS(=O)(=O)c1ccc(C(=O)Nc2ccc3c(c2)OCO3)cc1`, the Potency was “inactive”. With `O=C(NN1C(=O)C2C(C1=O)C1C=CC2C12CC2)c1ccccc1Cl` (stereo not drawn) the Potency was “inactive”. For `COc1ccc(C(=O)Nc2ccc(N3CCC(C)CC3)cc2)cc1Br`, the Potency was “inactive”. For `OCCCC1CCCCN1Cc1nc(Cc2ccccc2Cl)no1` (stereo not drawn), the Potency was “inactive”. In the case of `COc1ccc2oc(=O)c(C(=O)N3CCN(c4ccccc4F)CC3)cc2c1`, the Potency is reported as “inactive”. With `Cc1c(C(=O)N/N=C/c2ccccc2)[nH]c2c([N+](=O)[O-])cccc12` the Potency was 0.651 µM (active). For `COc1ccc(C(=O)Nc2ccc(CN3CCOCC3)cc2)cc1`, the Potency was “inactive”. With `c1ccc2sc(NN=C3CCCC3)nc2c1` the Potency was “inactive”. With `COc1ccc(N(CC(=O)N/N=C/c2cccc3c2OCCO3)S(=O)(=O)c2ccc(NC(C)=O)cc2)cc1` the Potency was “inactive”. With `Cn1c(NCc2cccnc2)nc2cc(-c3ccc(F)cc3)sc2c1=O` the Potency was “inactive”. In the case of `O=C(Nc1cc(S(=O)(=O)N2CCOCC2)ccc1N1CCOCC1)c1c(F)cccc1Cl`, the Potency is reported as “inactive”. For `O=C(CSc1nc(Nc2ccccc2)nc(N2CCOCC2)n1)Nc1cc(Cl)ccc1O`, the Potency was 25.9 µM (active). For `COCCCNC(=O)C1CC(=O)N(CCc2ccc(F)cc2)C1` (stereo not drawn), the Potency was “inactive”. In the case of `CN(c1ccccc1)S(=O)(=O)c1ccc(Cl)c(C(=O)OCC(=O)NCc2ccco2)c1`, the Potency is reported as “inactive”. In the case of `CCOC(=O)c1cnc2c(C)cc(Cl)cc2c1NCCc1ccc(OC)c(OC)c1`, the Potency is reported as “inactive”. In the case of `COc1ccccc1NC(=O)CSc1nnc(CNC(=O)c2ccccc2F)o1`, the Potency is reported as “inactive”. In the case of `Cc1cccc(N2CCN(C(=O)c3ccccc3NC(=O)C3CCCCC3C(=O)O)CC2)c1` (stereo not drawn), the Potency is reported as “inactive”. For `CN1CCN(S(=O)(=O)c2cccc(C(=O)Nc3cccc(S(N)(=O)=O)c3)c2)CC1`, the Potency was “inactive”. In the case of `COc1ccc(-c2c(C)c3ccc(O)c(CN4CCN(C)CC4)c3oc2=O)cc1OC`, the Potency is reported as “inactive”. In the case of `CCCCC/C=C\C/C=C\CCCCCCCCCC(=O)O`, the activity change, negative = growth inhibition is reported as -5.48% [at 4.12 µM]. In the case of `COc1cc(C(=O)N2CCC(c3ccncc3)CC2)cc(OC)c1OC`, the Potency is reported as “inactive”. With `COc1cc(CNCCSc2nnnn2C)ccc1OCc1c(F)cccc1Cl` the Potency was “inactive”. In the case of `COC(=O)C1(C)NC(c2ccc(C)cc2)C2C(=O)N(c3ccc(F)cc3)C(=O)C21` (stereo not drawn), the Potency is reported as “inactive”. In the case of `c1ccc(-c2cc(-c3ccccc3)[nH]n2)cc1`, the Potency is reported as “inactive”. For `O=c1c2ccccc2nc(CSc2nnnn2-c2ccccc2)n1-c1ccccc1`, the Potency was “inactive”. For `Cc1c(S(=O)(=O)NCc2ccccc2)c(=O)n(C)c(=O)n1C`, the Potency was “inactive”. For `CCCCCNC(=O)C1c2ccccc2Oc2ccccc21`, the Potency was “inactive”. With `COc1ccccc1-c1nc(NCCNC(C)=O)c2ccccc2n1` the Potency was “inactive”. For `CCOc1ccc(-c2nnc(-c3ccco3)o2)cc1`, the Potency was “inactive”. With `CC(=O)c1cc(C#N)c(SCC(=O)C(C)(C)C)nc1C` the Potency was 2.82 µM (active). For `O=C(/C=C/c1ccc([N+](=O)[O-])o1)NNC(=O)c1ccc(F)cc1`, the Potency was 3.26 µM (active). In the case of `COc1ccccc1NC(=O)C1=C(C)Nc2ncnn2C1c1sccc1C` (stereo not drawn), the Potency is reported as “inactive”. With `Cc1ccc(C(=O)NNC(=O)OC(C)(C)C)c(Cl)c1` the Potency was “inactive”. With `COc1cc(NC(=O)c2ccc(CNc3c(N4CCCC4)c(=O)c3=O)cc2)cc(OC)c1OC` the Potency was “inactive”. With `CCN(CC)S(=O)(=O)c1ccc(N2CCOCC2)c(NC(=O)C2COc3ccccc3O2)c1` (stereo not drawn) the Potency was 18.4 µM (active). In the case of `COCCn1nnnc1C(c1cc2ccc(OC)cc2[nH]c1=O)N1CCc2ccccc2C1` (stereo not drawn), the Potency is reported as “inactive”. For `Cc1nccn1CCCNC(=O)CC1C(=O)NCCN1Cc1ccc(Cl)c(F)c1` (stereo not drawn), the Potency was “inactive”. With `COc1ccc(Cc2nnc(SCC(=O)Nc3ccc(C)c(C)c3)o2)cc1OC` the Potency was “inactive”. In the case of `Cc1nn(Cc2ccccc2)c(C)c1C(=O)N1CCN(CC(=O)Nc2ccccc2Cl)CC1`, the Potency is reported as 16.4 µM (active). For `COc1ccc(OCCCn2cccc2/C=C2/C(=N)N3OC(C)=CC3=NC2=O)cc1`, the Potency was 18.4 µM (active). With `O=C(Nc1ccc(-c2cscn2)cc1)C1CCCN(Cc2ccc(CO)o2)C1` (stereo not drawn) the Potency was “inactive”. For `Cc1ncoc1C(=O)N1CCCC(C(=O)c2ccc3c4c(cccc24)CC3)C1` (stereo not drawn), the Potency was 18.4 µM (active). For `O=C(CCS(=O)(=O)c1ccccc1Cl)Nc1ccc(S(=O)(=O)Nc2ncccn2)cc1`, the Potency was “inactive”. In the case of `COC(=O)[C@@H]1CC2=CC(=O)CC[C@]2(C)[C@@]23O[C@@H]2C[C@@]2(C)[C@@H](CC[C@@]24CCC(=O)O4)[C@H]13`, the Potency is reported as “inactive”. For `Cc1cc(C)c(-c2csc(NC(=O)CCCc3nc4ccccc4c(=O)[nH]3)n2)c(C)c1`, the Potency was 18.4 µM (active). In the case of `C[C@@H]1CN([C@H](C)CO)S(=O)(=O)c2ccc(C#C[C@@H](C)O)cc2O[C@@H]1CN(C)Cc1ccc(-c2ccccc2)cc1`, the Potency is reported as 11.6 µM (active). In the case of `CC1(C)C/C(=N/Nc2ccc([N+](=O)[O-])cc2[N+](=O)[O-])C(C)(C)O1`, the Potency is reported as “inactive”. In the case of `CCOC(=O)C(C)n1cnc2c(nnn2-c2ccc(F)cc2)c1=O` (stereo not drawn), the Potency is reported as “inactive”. With `CC(=O)Nc1ccc(/C=N/Nc2ccc(C(=O)c3c(C)cc4ccccn34)cc2[N+](=O)[O-])cc1` the Potency was 18.4 µM (active). In the case of `Cc1ccc2c(c1)c1c(c(=O)n(-c3ccccc3)c(=O)n1CC(=O)c1ccc(Cl)cc1)n2C`, the Potency is reported as “inactive”. In the case of `c1csc(-c2nc(-c3ccncc3)no2)c1`, the Potency is reported as “inactive”. With `CN(C)c1nc(NN)nc(Nc2ccc(F)cc2)n1` the Potency was “inactive”. With `Cc1ccc(NC(=O)Cn2cnc3nc4c(cc3c2=O)CCCC4)cc1Cl` the Potency was “inactive”. With `Cc1noc(C)c1-c1ccc(C(=O)NCc2ccncc2)c2occc12` the Potency was 9.2 µM (active). In the case of `CC(=O)c1c(C)n(S(=O)(=O)c2ccc(Cl)cc2)c2ccc(NS(=O)(=O)c3ccc(Cl)cc3)cc12`, the Potency is reported as 10.3 µM (active). With `Cc1cccn2c(=O)c(C(=O)NC(C)c3ccccc3)cnc12` (stereo not drawn) the Potency was “inactive”. For `Cn1cnnc1Sc1ccc(S(C)(=O)=O)cc1[N+](=O)[O-]`, the Potency was “inactive”. For `CC(=O)Nc1ccc(NC(=O)COC(=O)C2CCC(C(C)(C)C)CC2)cc1` (stereo not drawn), the Potency was “inactive”. With `CC(C)CC(=O)NCC(c1ccc2c(c1)OCO2)N1CCN(c2ccc(F)cc2)CC1` (stereo not drawn) the Potency was 16.4 µM (active). With `Cn1c(N)c(C(=O)COC(=O)COc2ccc(Cl)cc2)c(=O)n(C)c1=O` the Potency was “inactive”. With `CCOC(=O)c1ccccc1NC(=O)c1sc2nc(-c3ccc(F)cc3)cn2c1C` the Potency was “inactive”. For `Cc1nn(C(=O)c2c(F)cccc2F)c(C)c1S(=O)(=O)N1CCOCC1`, the Potency was “inactive”. In the case of `COC(=O)/C(=C1\Oc2ccc(C(C)(C)C)cc2S1)C(F)(F)F`, the Potency is reported as “inactive”. With `c1ccc(-c2cn3c(n2)CCc2ccc4cccnc4c2-3)cc1` the Potency was 13 µM (active). In the case of `CSCCC(NC(=O)c1ccco1)C(=O)Nc1cc(C)ccn1` (stereo not drawn), the Potency is reported as “inactive”. In the case of `CC(=O)c1cc(C#N)c(N2CC(C)OC(C)C2)nc1C` (stereo not drawn), the Potency is reported as “inactive”. For `CCOc1ccc(C(C)NC(=O)CN2C(=O)NC3(CCCCC3)C2=O)cc1OCC` (stereo not drawn), the Potency was “inactive”. With `O=C(Nc1cccc(Cl)c1)c1cncn1-c1ccc(F)cc1` the Potency was “inactive”. For `COc1cc(NC(=O)Cn2nc(-c3ccc(C)c(C)c3)ccc2=O)cc(OC)c1`, the Potency was 20.6 µM (active). For `CC(=O)Cc1nsc(NC(=O)c2ccc(Cl)cc2Cl)n1`, the Potency was “inactive”. In the case of `COc1ccc(-n2c(=O)[nH]c3cc(C(=O)NCCc4ccc(OC)c(OC)c4)ccc3c2=O)c(OC)c1`, the Potency is reported as “inactive”. For `CC(C)C(C(=O)NCc1ccco1)N(CC1CCCO1)C(=O)CNS(=O)(=O)c1ccc(F)cc1` (stereo not drawn), the Potency was “inactive”. In the case of `Cc1ccccc1CN1CCC(CNC(=O)c2cc3ccc4cccnc4c3[nH]2)CC1`, the Potency is reported as 16.4 µM (active). With `CC1CCc2c(c3ccccc3[nH]c2=O)O1` (stereo not drawn) the Potency was “inactive”. With `NC(=O)CC[C@@H]1NC(=O)[C@@H]2CCCN2C(=O)c2cc([N+](=O)[O-])cc(F)c2NCCC[C@@H](C(N)=O)NC1=O` the Potency was “inactive”. For `C=CCNC(=S)N1CCN(CCN=Cc2c(C)[nH]n(-c3ccc([N+](=O)[O-])cc3)c2=O)CC1`, the Potency was “inactive”. For `COC(=O)N(NC(=O)C(O)(C(C)C)C(C)C)c1ccccc1`, the Potency was “inactive”. In the case of `O=C(Nc1ccc(F)cc1)C(=O)c1cn(CC(=O)N2CCOCC2)c2ccccc12`, the Potency is reported as “inactive”. For `COc1ccc(-c2sc3ccccc3c2-c2ccc(OCCN3CCOCC3)cc2)cc1`, the Potency was 14.6 µM (active). With `CCCn1c(SCC(=O)c2ccc3c(c2)OCCO3)nnc1C(C)C` the Potency was 23.1 µM (active). With `Cc1ccc(S(=O)(=O)NC2(C(F)(F)F)NC(=O)N(CCc3ccccc3)C2=O)cc1` (stereo not drawn) the Potency was “inactive”. In the case of `CCS(=O)(=O)Nc1ccc(C(=O)NCCSc2ccccc2)cc1`, the Potency is reported as “inactive”. For `Cc1ccc(CNC(=O)CCC(=O)N2CC(C)Sc3ccccc32)cc1` (stereo not drawn), the Potency was “inactive”. In the case of `CCOc1ccc(-c2cc3c(=O)n(CC(=O)NCc4ccc(OC)cc4)ccn3n2)cc1`, the Potency is reported as “inactive”. With `Cc1c[n+]([O-])ccc1[N+](=O)[O-]` the Potency was “inactive”. With `COc1ccc(CCn2c(=N)c(C(=O)NCc3ccco3)cc3c(=O)n4cccc(C)c4nc32)cc1` the Potency was 20.6 µM (active). In the case of `Cc1ccc(-c2nnc3c4ccccc4c(C)nn23)cc1NC(=O)c1cccc(Br)c1`, the Potency is reported as “inactive”. With `COc1cc(C(CC(=O)NCCC(C)C)N2Cc3ccccc3C2=O)cc(OC)c1OC` (stereo not drawn) the Potency was “inactive”. With `O=C(NNC(=O)C1CCCC1)c1ccc(F)cc1` the Potency was “inactive”. For `Cc1ccc(/C(N)=N/OC(=O)COc2ccc(Cl)c(C)c2)cc1`, the Potency was “inactive”. For `CC1(c2ccccc2)NC(=O)N(CC(=O)Nc2cc(Cl)ccc2N2CCOCC2)C1=O` (stereo not drawn), the Potency was “inactive”. With `c1ccc2c(CSCc3nc4ccccc4[nH]3)cccc2c1` the Potency was 16.4 µM (active). In the case of `CCOc1cccc2cc(-c3cn4c(n3)sc3cc(C)ccc34)c(=O)oc12`, the Potency is reported as “inactive”. With `O=C(CN1CCN(c2ccccc2)CC1)Nc1ccc(F)cc1` the Potency was “inactive”. With `O=C(COC(=O)CNS(=O)(=O)c1ccc(F)c(F)c1F)NC1CCCC1` the Potency was “inactive”. With `COCCOC(=O)C1=C(C)NC(=O)NC1c1cc2c(cc1Br)OCO2` (stereo not drawn) the Potency was “inactive”. For `COc1ccc(NC(=O)CCN2CCCC2)c(OC)c1`, the Potency was “inactive”.
